Hits are enriched below; roughly 7.3% of the tested compounds scored in any of these assays.
Vaccinia Venus: inhibitors of vaccinia virus (Venus reporter); Vaccinia virus Venus reporter expression, fluorescence; Potency, µM (doses to about 36.5 µM), usual class: inhibitors; hit rate 0.46% among 330,000; calls by dose curve; tested in A549 cells; note: nearly all actives have a fitted effect of over 30% in size
VACV mCherry inh: vaccinia inhibition (mCherry reporter) | Vaccinia virus mCherry reporter infection, fluorescence | hit rate 0.63% among 310,000 | Potency, µM (highest dose often 36.5 µM), hits mostly inhibitors; calls by dose curve; tested in A549 cells; note: nearly all actives have a fitted effect of over 35% in size
HCV inhibitor: HCV inhibition. hit rate 3.4% among 340,000. Huh7.5.1 HCVcc-Cre infection, luciferase reporter, 44 h. Potency, µM (doses to about 41.8 µM), most hits filed as inhibitors; active = well fitted inhibition curve with a large enough effect; inconclusive = small, poorly fitted or top-dose-only effect, or another doubt; inactive = no such curve, though single readings can be large or run the other way
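1,000 cells/well; 4 h culture; + compound; + HCVcc-Cre (~0.5 moi); 44 h; luciferase substrate, RT 15 min; read 15 sec.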
FMDV inh: foot and mouth disease virus antiviral activity. hit rate 1.2% among 410,000. Potency, µM (titrated, usually from 57.9 µM), most hits filed as inhibitors. FMDV antiviral cell-based qHTS; calls by dose curve; tested in HEK293T cells; note: read-out not given here; nearly all actives have a fitted effect of over 45% in size
HCMV antiviral: blocks human cytomegalovirus replication; HFF cells, HCMV-luciferase reporter, 72 h; stronger effect = lower value; activity change, negative = inhibition, % at 57.5 µM; hit rate 4.5% among 410,000; in the data active = activity change below about -60%; inconclusive = no clear call, values can overlap the other calls; inactive = above about -39%
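Steps: HFFs plated, 16 h 37C; compounds added; HCMV-luciferase added to MOI 1 PFU/cell; 72 h 37C; OneGlo reagent, 5 min room temperature; luminescence read, normalized to controls.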
Of the large screens only hits and unclear results are named; the others gave an inactive call.

N/C(=N\OC(=O)Nc1ccccc1)c1ncc([N+](=O)[O-])s1	Vaccinia Venus inconclusive, VACV mCherry inh inconclusive, HCV inhibitor 13µM
COc1ccc(CN2CCC3(CCC(CNC(=O)C4CCCO4)O3)CC2)c(C)c1C (configuration not stated)	none (no result: HCV inhibitor, HCMV antiviral)
Cc1ccc(OCCOC(=O)c2cccc(S(=O)(=O)N3CC(C)OC(C)C3)c2)cc1 (configuration not stated)	HCV inhibitor 11µM, FMDV inh inconclusive (no result: Vaccinia Venus, VACV mCherry inh)
COc1ccccc1-n1cc(-c2ccccc2)[nH]c1=S	FMDV inh inconclusive (no result: Vaccinia Venus, VACV mCherry inh)
O=C(Nc1ccc(N2CCCC2)c(Cl)c1)c1ccc([N+](=O)[O-])o1	Vaccinia Venus 14µM, VACV mCherry inh 16µM, HCV inhibitor inconclusive, HCMV antiviral -89
c1ccc(OCc2noc(CN3CCC(C4CCCCC4)C3)n2)cc1 (configuration not stated)	HCMV antiviral -61 (no result: Vaccinia Venus, VACV mCherry inh)
CCCN(C(=O)Cn1nc(Cc2cccnc2)c2ccccc2c1=O)c1ccc(C(C)C)cc1	HCMV antiviral -63 (no result: HCV inhibitor)
CC(=O)Nc1ccc(NC(=O)COC(=O)c2ccccc2OCc2cccc(Br)c2)cc1	none (no result: HCV inhibitor, FMDV inh, HCMV antiviral)
Cc1nc([N+](=O)[O-])c(Br)n1Cc1ccc(Cl)c(Cl)c1	HCV inhibitor inconclusive, FMDV inh 17.8µM (no result: Vaccinia Venus, VACV mCherry inh)
C[C@@H]1CN([C@H](C)CO)C(=O)c2cc(NC(=O)Nc3ccccc3)ccc2O[C@@H](C)CCCCO[C@H]1CN(C)S(C)(=O)=O	none (no result: Vaccinia Venus, VACV mCherry inh, HCV inhibitor, FMDV inh)
O=C(c1cc2c(s1)-c1ccccc1S(=O)(=O)C2)N1CCN(Cc2ccccc2)CC1	Vaccinia Venus inconclusive, VACV mCherry inh inconclusive, HCV inhibitor 10µM, FMDV inh 20µM, HCMV antiviral -74
Cc1ccc(CNC(=O)CSc2ncc(S(=O)(=O)c3ccc(C)c(Cl)c3)c(=O)[nH]2)cc1	none (no result: HCV inhibitor)
CCOC(=O)C(=CNc1ccc(NC2=NCC(C)S2)cc1)C(=O)OCC (configuration not stated)	Vaccinia Venus inconclusive, VACV mCherry inh inconclusive, HCV inhibitor inconclusive, HCMV antiviral -66
O=c1cc(-c2ccccc2)[nH]n1-c1ccc([N+](=O)[O-])cc1	FMDV inh inconclusive, HCMV antiviral -95.0 (no result: Vaccinia Venus, VACV mCherry inh)
COc1ccc(C2Nc3ccc(NC(C)=O)cc3C(=O)N2Cc2cccc(Cl)c2)cc1COc1ccc(NC(C)=O)cc1 (configuration not stated)	none (no result: HCV inhibitor, FMDV inh, HCMV antiviral)
Cc1cccc(CNc2ncncc2-c2cccc(NS(C)(=O)=O)c2)c1	none (no result: HCV inhibitor, HCMV antiviral)
CCOC(=O)c1nnn(-c2nc(N3CCCC3)nc(N3CCCC3)n2)c1-c1ccccc1	HCV inhibitor 18µM (no result: Vaccinia Venus, VACV mCherry inh)
CCCNC(=O)Cn1c(SCc2ccccc2C)nc2ccncc21	none (no result: HCV inhibitor, FMDV inh, HCMV antiviral)
Cc1cc(Br)ccc1NC(=O)c1cn(C2CCCC2)c(=O)c2c1c1ccccc1n2C	none (no result: HCV inhibitor)
CCOc1ccc(N(C)S(=O)(=O)c2ccc(C)c(C(=O)N3CCN(Cc4ccc5c(c4)OCO5)CC3)c2)cc1	Vaccinia Venus inconclusive, HCV inhibitor inconclusive, FMDV inh 22µM
Cc1ccc(C)c(CN2CCc3nnc(CNC(=O)c4cc(C)oc4C)n3CC2)c1	none (no result: HCV inhibitor, HCMV antiviral)
Cc1ccc(S(=O)(=O)N2CCc3ccccc3C2)cc1	none (no result: Vaccinia Venus, VACV mCherry inh)
CN(C)c1ccc(/C=N/N=C2/NC(=O)/C(=C/c3ccc([N+](=O)[O-])cc3)S2)cc1	FMDV inh 8.9µM
Cc1cc(C)c(C#N)c(SCCN2CCCCC2)n1	HCMV antiviral -95.7
CN1C(=O)/C(=C/c2ccc(C(F)(F)F)cc2)Sc2ccc(C(=O)N3CCN(c4ccccn4)CC3)cc21	HCV inhibitor 14.1µM, HCMV antiviral inconclusive
Cc1ccc2c(C)c(C(=O)N3CCCC(C(N)=O)C3)oc2c1C (configuration not stated)	HCMV antiviral -99 (no result: Vaccinia Venus, VACV mCherry inh)
O=C(CCSc1nnc2scc(-c3ccccc3)n12)NCc1ccc2c(c1)OCO2	none (no result: Vaccinia Venus, VACV mCherry inh)
O=S(=O)(N1CC[C@@]23C1=CC=C[C@@H]2N(S(=O)(=O)C(F)(F)F)c1ccccc13)C(F)(F)F	none (no result: Vaccinia Venus, VACV mCherry inh, HCV inhibitor, FMDV inh)
Cn1nc(C(F)(F)F)c(-c2cccc(C(F)(F)F)c2)c1NC(=O)c1cccnc1	HCMV antiviral -78 (no result: Vaccinia Venus, VACV mCherry inh)
CCOC(=O)c1cnn(-c2ccc(Cl)cc2)c1C1CCN(C(=O)OC(C)(C)C)CC1	VACV mCherry inh inconclusive, HCV inhibitor 13µM, FMDV inh inconclusive
CCc1nn(CC(=O)N2CCN(c3cccc(C)c3C)CC2)c(=O)c2cc3occc3n12	none (no result: HCV inhibitor)
CC(C)CNc1cccc2c1S(=O)(=O)N[C@@H](C)CO2	none (no result: Vaccinia Venus, VACV mCherry inh, HCV inhibitor, FMDV inh)
COc1cc2c(cc1OC)C(c1cc(-c3cc(Cl)ccc3Cl)oc1C)=NCC2	none (no result: HCV inhibitor, FMDV inh, HCMV antiviral)
CCCc1nc2ccccc2c(=O)n1/N=C/c1ccccc1O	Vaccinia Venus inconclusive, VACV mCherry inh 10µM, HCV inhibitor inconclusive, HCMV antiviral inconclusive
O=c1c2cnn(-c3ccc(Cl)cc3)c2ncn1Cc1ccc(Cl)cc1Cl	none (no result: HCV inhibitor)
COc1cc(CCN)ccc1O	none
CC(C)CC(=O)NC(c1cccs1)c1ccc2cccnc2c1O (configuration not stated)	Vaccinia Venus inconclusive, VACV mCherry inh 6.31µM, HCV inhibitor 2.82µM (no result: HCMV antiviral)
O=C(NCC1CCCO1)C(c1cccs1)N(Cc1cccs1)C(=O)Cn1nnc(-c2cccs2)n1 (configuration not stated)	none
Oc1ccc(CN2CCCCC2)c2cccnc12	Vaccinia Venus inconclusive, HCV inhibitor 6.3µM, HCMV antiviral -68 (no result: FMDV inh)
Nc1c(C(=O)Nc2ccc(OC(F)(F)F)cc2)nnn1Cc1ccccc1	none (no result: HCV inhibitor)
CN(CC(=O)Nc1ccncc1)S(=O)(=O)c1ccc(Br)cc1	FMDV inh inconclusive, HCMV antiviral inconclusive (no result: Vaccinia Venus, VACV mCherry inh)
Cc1ccc2c(c1)C(c1ccc(F)cc1)N(C(=O)COc1ccc(Cl)cc1Cl)CC(=O)N2 (configuration not stated)	FMDV inh inconclusive, HCMV antiviral -60 (no result: HCV inhibitor)
Cc1cc(C)n(-c2nc3c(c(=O)[nH]c(=O)n3C)n2Cc2ccccc2)n1	HCV inhibitor 2µM
COc1cc(OC)c(N(C)C(=O)c2cc3c(s2)-c2ccccc2S(=O)(=O)C3)cc1Cl	HCV inhibitor 22µM
CC(C)N(C[C@@H]1CSCCS(=O)(=O)N1)C(C)C	none (no result: Vaccinia Venus, VACV mCherry inh, HCV inhibitor, FMDV inh)
CCCCn1cc(S(=O)(=O)c2ccc(C)c(C)c2)c(=O)c2cc(F)c(N(CC)CC)cc21	none (no result: HCV inhibitor)
Cc1ccc(NC(=O)CSc2n[nH]c(C)c2[N+](=O)[O-])cc1C	HCMV antiviral -69
CC(=O)Nc1ccc(C(=O)N(C)C(C(=O)Nc2ccc(C)cc2)c2ccccn2)cc1 (configuration not stated)	HCMV antiviral -63
CCC(=O)Nc1ccc(N2CCCCC2)c(C(=O)Nc2ccc(OC)cc2)c1	VACV mCherry inh inconclusive, HCV inhibitor inconclusive, HCMV antiviral -81
COc1cc(CN(C)C(C)C(=O)Nc2ccc([N+](=O)[O-])cc2Cl)ccc1OC(F)F (configuration not stated)	HCV inhibitor inconclusive, FMDV inh inconclusive
O=C(COC(=O)C1CC1)Nc1ccc2c(c1)OCO2	HCMV antiviral -98
CCC(=O)Nc1nc2ccccc2n1Cc1ccc(C)cc1	HCMV antiviral inconclusive
COc1cc(CN2CCN(c3cc(C)ccc3C)CC2)ccc1O	HCV inhibitor inconclusive, HCMV antiviral -72.8 (no result: Vaccinia Venus, VACV mCherry inh)
COc1ccc(CN2CCOc3ccc(CN4CCN(CCO)CC4)cc3C2)c2ccccc12	none (no result: HCV inhibitor, HCMV antiviral)
C#CCN1C(=O)C(O)(CC(=O)c2ccc(OC)c(OC)c2)c2ccccc21 (configuration not stated)	FMDV inh inconclusive (no result: Vaccinia Venus, VACV mCherry inh)

Screening data as filed in PubChem.
